# In PubChem BioAssay:
# Active and inactive are the calls of the source.
# Legend:
# [1] = compounds binding Alexa647 anti-His antibody – biochemical, small-molecule microarray, 635 nm fluorescence, artefact control for SMM control protein annotation, primary screen (AID 1128); details: higher = more signal;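 further: score merges feature fluorescence with signal-to-noise for each printed compound spot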
# [2] = tested on: Human papillomavirus type 1a E7 protein (residues 1-88); experiment: HPV1a E7 small-molecule binders, primary screen, biochemical, small-molecule microarray, residues 1-88, 635 nm (AID 1129); details: small-molecule microarray binding, fluorescence 635 nm; higher = more signal
# [3] = target: Focal adhesion kinase 1 (Homo sapiens) (UniProt Q05397); experiment: PTK2 protein binding on printed compound slides – biochemical, small-molecule microarray, 635/667 nm fluorescence, BSA, DTT, primary screen (AID 1130); details: 635 nm fluorescence, higher = more signal;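 further: composite of spot emission at 667 nm and signal to noise over triplicate slides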
# Focal adhesion kinase 1 (Homo sapiens), sequence (Q05397 whole entry, looked up): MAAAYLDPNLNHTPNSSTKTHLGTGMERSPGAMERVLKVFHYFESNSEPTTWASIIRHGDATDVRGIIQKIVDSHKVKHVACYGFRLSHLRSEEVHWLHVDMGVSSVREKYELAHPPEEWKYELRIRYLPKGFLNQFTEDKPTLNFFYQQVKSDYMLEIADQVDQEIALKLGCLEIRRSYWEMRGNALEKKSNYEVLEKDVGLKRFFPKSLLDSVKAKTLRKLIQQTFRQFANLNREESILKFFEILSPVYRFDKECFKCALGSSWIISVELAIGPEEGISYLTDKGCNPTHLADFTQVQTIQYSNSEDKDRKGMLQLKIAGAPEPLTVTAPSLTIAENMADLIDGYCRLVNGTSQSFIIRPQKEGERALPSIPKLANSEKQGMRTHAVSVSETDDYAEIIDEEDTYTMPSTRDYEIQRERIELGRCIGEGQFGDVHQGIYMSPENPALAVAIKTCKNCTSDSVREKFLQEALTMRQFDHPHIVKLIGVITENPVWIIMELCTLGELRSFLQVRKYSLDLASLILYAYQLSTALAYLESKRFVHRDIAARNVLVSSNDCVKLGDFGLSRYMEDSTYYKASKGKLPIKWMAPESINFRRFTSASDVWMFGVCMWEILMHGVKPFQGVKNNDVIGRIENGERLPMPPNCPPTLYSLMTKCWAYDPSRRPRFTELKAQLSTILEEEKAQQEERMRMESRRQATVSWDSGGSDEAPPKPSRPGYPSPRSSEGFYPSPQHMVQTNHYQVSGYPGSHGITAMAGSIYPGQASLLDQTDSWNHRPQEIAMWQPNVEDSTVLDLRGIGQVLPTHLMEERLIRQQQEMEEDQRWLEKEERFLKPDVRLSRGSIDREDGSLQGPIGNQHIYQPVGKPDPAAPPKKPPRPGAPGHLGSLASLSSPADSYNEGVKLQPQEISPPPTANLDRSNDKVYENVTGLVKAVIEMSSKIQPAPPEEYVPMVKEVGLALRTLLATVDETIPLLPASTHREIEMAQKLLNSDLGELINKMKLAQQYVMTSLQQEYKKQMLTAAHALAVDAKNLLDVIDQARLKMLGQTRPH
# [4] = tested on: Fibrinogen (Alexa647-labelled); experiment: Alexa647-fibrinogen binding to printed small molecules – biochemical, small-molecule microarray, 635/667 nm fluorescence, artefact control for SMM control-protein annotation, profiling panel (AID 1131); details: fibrinogen-A647 binding fluorescence, higher = more signal;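 further: z-score merges 667 nm fluorescence with per-spot signal-to-noise over triplicate slides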
# [5] = target: Follistatin (Homo sapiens) (UniProt P19883); experiment: FST protein binding to printed compounds – biochemical, small-molecule microarray, 635/667 nm fluorescence, primary screen (AID 1132); details: 635 nm fluorescence, higher = more signal
# Follistatin (Homo sapiens), sequence (P19883 whole entry, looked up): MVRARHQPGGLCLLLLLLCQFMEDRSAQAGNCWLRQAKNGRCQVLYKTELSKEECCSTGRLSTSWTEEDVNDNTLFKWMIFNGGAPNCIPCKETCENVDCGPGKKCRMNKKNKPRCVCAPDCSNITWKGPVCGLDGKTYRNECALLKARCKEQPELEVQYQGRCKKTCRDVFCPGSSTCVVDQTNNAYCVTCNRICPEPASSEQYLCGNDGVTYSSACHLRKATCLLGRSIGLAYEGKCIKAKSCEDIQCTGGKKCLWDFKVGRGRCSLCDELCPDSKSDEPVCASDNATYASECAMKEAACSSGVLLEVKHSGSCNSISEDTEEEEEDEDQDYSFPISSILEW
# [6] = target: Fibroblast growth factor 2 (Homo sapiens) (UniProt P09038); experiment: basic fibroblast growth factor binding to printed compounds – biochemical, small-molecule microarray, 635/667 nm fluorescence, primary screen (AID 1133); details: FGF2, fluorescence 635/667, higher = more signal
# Fibroblast growth factor 2 (Homo sapiens), sequence (P09038 whole entry, looked up): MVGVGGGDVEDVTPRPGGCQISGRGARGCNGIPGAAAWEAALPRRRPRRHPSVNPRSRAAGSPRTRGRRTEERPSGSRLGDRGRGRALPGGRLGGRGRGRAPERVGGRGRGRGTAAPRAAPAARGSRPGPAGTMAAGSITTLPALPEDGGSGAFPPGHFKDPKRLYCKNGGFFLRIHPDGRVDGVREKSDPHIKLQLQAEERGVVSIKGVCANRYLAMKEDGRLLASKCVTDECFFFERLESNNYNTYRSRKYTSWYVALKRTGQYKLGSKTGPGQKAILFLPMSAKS
# [7] = JC-1 mitochondrial potential readout, lung cancer cells – cell-based, A549, JC-1 fluorescence, basal, 24 h, 100 nL, profiling panel (AID 1138); details: higher = more signal;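 further: A549 lung adenocarcinoma cells under basal conditions with no added stimulus; test concentration not given here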
# Lefty1 = Lefty1 protein binding to printed compounds – biochemical, small-molecule microarray, 635/667 nm fluorescence, primary screen (AID 1139); details: fluorescence 635/667, higher = more signal
# [8] = tested on: wheat germ agglutinin (Triticum aestivum), Alexa647-labelled; experiment: Alexa647-WGA lectin binding to printed small molecules – biochemical, small-molecule microarray, 635/667 nm fluorescence, artefact control for SMM control-protein annotation, profiling panel (AID 1140); details: WGA-A647 binding, 635 nm fluorescence, higher = more signal;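 further: score merges 667 nm feature emission with signal to noise over triplicate slides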
# [9] = target: Luciferin 4-monooxygenase (Photinus pyralis) (UniProt P08659); experiment: inhibition of purified Photinus pyralis luciferase – biochemical, luminescence, purified enzyme, 2006 set, primary screen (AID 1141); details: purified firefly luciferase, SteadyGlo luminescence, 30 min; higher = more signal, called active from +8 up or from −8 down;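 further: cell-free assay with purified firefly luciferase at 100 ng per well in PBS; test concentration not given here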
# Luciferin 4-monooxygenase (Photinus pyralis), sequence (P08659 whole entry, looked up): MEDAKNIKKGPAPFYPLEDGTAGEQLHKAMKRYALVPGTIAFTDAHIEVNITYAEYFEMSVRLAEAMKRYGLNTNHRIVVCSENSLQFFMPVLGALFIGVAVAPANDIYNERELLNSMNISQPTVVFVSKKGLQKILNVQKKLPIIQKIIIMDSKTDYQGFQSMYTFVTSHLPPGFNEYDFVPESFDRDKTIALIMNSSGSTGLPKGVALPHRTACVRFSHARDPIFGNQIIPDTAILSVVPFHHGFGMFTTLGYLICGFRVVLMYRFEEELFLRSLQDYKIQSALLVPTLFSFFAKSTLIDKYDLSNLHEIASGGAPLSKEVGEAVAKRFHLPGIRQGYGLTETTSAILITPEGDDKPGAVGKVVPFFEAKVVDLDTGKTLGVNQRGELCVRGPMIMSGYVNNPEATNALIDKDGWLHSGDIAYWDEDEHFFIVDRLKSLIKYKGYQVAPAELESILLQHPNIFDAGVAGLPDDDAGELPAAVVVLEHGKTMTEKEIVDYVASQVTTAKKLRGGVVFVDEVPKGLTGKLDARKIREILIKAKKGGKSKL
SMILES,composite z-score [1],composite z-score [2],composite z-score [3],composite z-score [4],composite z-score [5],composite z-score [6],z-score [7],composite z-score (Lefty1),composite z-score [8],z-score [9]
CCCCCCCCCCC(O)C1C=CC2C(=O)N(C)C(=O)C2N1Nc1cc(OC)c(OC)c(OC)c1 (stereo not given),0.255,0.242,0.55,-0.203,-0.763,-1.44,1.06,-0.946,0.458,-0.819 (inactive)
CN1C(=O)C2C=CC(C(O)c3cc(C(F)(F)F)cc(C(F)(F)F)c3)N(Nc3ccccc3)C2C1=O (stereo not given),0.581,0.737,0.99,-0.35,-0.101,-0.419,0.587,0.302,0.225,0.787 (inactive)
CCOC(=O)C1=CC[C@@H](c2ccccc2)N(S(=O)(=O)c2ccc(C)cc2)[C@H]1c1cccc(OC)c1,0.741,1.15,-0.0106,0.669,0.76,0.356,1.96,-0.245,0.773,1.56 (inactive)
Cc1ccc(S[C@]2(C(=O)NC(C)C)CC(=O)N(C(C)C)[C@@H]2c2ccc(CO)cc2I)cc1,-0.893,-0.0049,1.58,0.351,-0.077,-0.471,1.28,-0.18,0.169,1.11 (inactive)
COCCOC(=O)N1C(=O)[C@@]2(c3cc(C#CCNC(N)=O)ccc31)[C@H](c1ccc(OCCO)cc1)N1[C@H](c3ccccc3)[C@H](c3ccccc3)OC(=O)[C@H]1[C@@H]2C(=O)NC[C@H](O)c1ccccc1,0.626,0.984,0.445,0.942,1.37,1,-1.19,1.16,0.768,0.0945 (inactive)
COCCCNC(=O)[C@@]1(Sc2ccc(C)cc2)CC(=O)N(C(C)C)[C@@H]1c1ccc(CO)cc1I,-0.578,0.569,-0.0285,-0.491,-0.035,-0.335,-0.0858,-0.21,0.271,0.805 (inactive)
Cc1c(NC(=O)/C(C#N)=C/c2ccccc2Cl)c(=O)n(-c2ccccc2)n1C,0.228,0.654,-0.0387,0.425,0.255,-0.0318,0.886,-0.0835,0.195,-0.805 (inactive)
CCN(CC)c1ccc(N2CC=CC34O[C@@H]5/C=C\CCC(C)OC(=O)C5[C@H]3C(=O)N(C(C)CO)[C@@H]4C2=O)cc1 (stereo not given in full),-0.361,-0.935,0.212,-0.145,0.565,-0.0619,0.723,0.321,-0.663,-1.5 (inactive)
